Results reported in PubChem BioAssay.
Where “and” joins values, the source holds several entries; their conditions need not be identical. Identical values can stand only once.

assay: PSAC antagonists in infected red cells, primary screen, cell-based, P. falciparum Indochina, OD700, 18 h (AID 1157); conditions: P. falciparum Indochina infected erythrocytes, osmotic lysis OD700, 18 h; higher = more signal, called active from +8 up or from −8 down

z-score, inactive:
COC(=O)C1=C(C)N(Cc2ccccc2)[C@]23O[C@](C(=O)OC)(C(=O)N2[C@@H]1c1ccccc1)[C@@H](C(=O)OC)[C@H]3C(=O)OC -0.022 and 0.17
CO[C@@H]1COC(=O)CC=C[C@H](C)COC(=O)[C@H](C)NC(=O)CC=C[C@H]1C -0.138
COC(=O)C1=C(C)N(Cc2ccccc2)C2=C(C(C)=O)[C@H](c3ccccc3)[C@@](O)(C(=O)OC)C(=O)N2[C@@H]1c1ccccc1 0.419 and -0.175
C[N+](C)(C)CCCCNC(=O)[C@H]1C[C@H]2C(=O)N[C@@H](CCCC[N+](C)(C)C)C(=O)N2[C@H]1c1cccc(OCCO)c1 0.155 and 0.23
CCOC(=O)NN=C1C[C@@H](O)[C@@H](O)[C@@H]2[C@@H]3C(=O)N(Cc4ccc5c(c4)OCO5)C(=O)[C@@H]3CC[C@@H]12 0.574
C[N+](C)(C)CCCCNC(=O)[C@H]1C[C@H]2C(=O)N[C@@H](CCCC[N+](C)(C)C)C(=O)N2[C@H]1c1ccc(O)cc1 0.154 and -2.13
O=c1n(-c2ccccc2)c(=O)n2n1CC[C@@H]1C(=NOC[C@@H](O)COCc3ccco3)[C@H]3O[C@H]3[C@@H](O)[C@@H]12 -2.3 and 0.0983
C=C[C@@H](C)[C@H](O)c1ccc(O)c2ccccc12 0.795 and 0.599
COC(=O)C1=C(C)N(Cc2ccccc2)C2=C(C(C)=O)C[C@@](O)(C(=O)OC)C(=O)N2[C@@H]1c1ccccc1 -1.62 and -0.838
CCC[C@@H]1C[C@@]1(CCC)[C@@H](NC(=O)c1ccc(-c2ccccc2)cc1)c1cccc(Cl)c1 0.446 and 0.691
C=CCN(CCCC)C(=O)C1N(CCOCCO)C(=O)C2C(C(=O)O)C3C=CC21O3 (stereo not given) 0.0875 and 0.111
C=CCN(Cc1ccccc1)C(=O)C1N(CCOCCO)C(=O)C2C(C(=O)O)C3C=CC21O3 (stereo not given) -1.71 and 0.0394
C=CC[C@@H](O)c1ccc(O)c2ccccc12 0.131 and 0.548
CO[C@@H]1C=CCC(=O)N2CCC[C@H]2C(=O)OC[C@H](C)C(=O)OC[C@H]1C 0.0084
CN1C(=O)C2CC=C([C@H]3Oc4ccccc4S(=O)(=O)N4CCC[C@@H]34)CC2C1=O (stereo not given in full) 0.354 and 0.133
CCOC(=O)c1ccc(NC(=O)O[C@H]2[C@H](OC(=O)Nc3ccccc3)[C@@H](OC(=O)Nc3ccccc3)[C@@H](OC)O[C@@H]2CO)cc1 0.764 and 0.888
C=CCN(Cc1ccccc1)C(=O)C(c1cccs1)N(C(=O)/C=C\C(=O)O)c1c(Cl)cccc1CO (stereo not given) 0.306 and 0.109
CC(CO)N1C(=O)[C@@H]2C3C(=O)OCCC=C[C@H]3OC23C=CCN(CCN2CCOCC2)C(=O)[C@@H]13 (stereo not given in full) 0.138 and 0.21
CO[C@H]1COC(=O)CC=C[C@@H](C)COC(=O)[C@@H](OCc2ccccc2)C=C[C@@H]1C -0.0412
CCCC[C@@H]1CN2[C@@H](CC[C@@H](C)[C@@H]2c2ccc(Br)cc2)C(=O)O1 0.367 and 0.443
CCN1C(=O)[C@H]2[C@H]3[C@H](O)[C@H](O)CC(=NOC[C@@H](O)COCc4ccco4)[C@@H]3CC[C@H]2C1=O -0.21 and 0.464
C=CCN(CCCCC)C(=O)C(c1cccs1)N(C(=O)/C=C\C(=O)O)c1ccc(CCO)cc1 (stereo not given) 0.0113 and 0.0094
C=CCN(C(=O)C1N(c2c(Cl)cccc2CO)C(=O)C2C(C(=O)O)C3C=CC21O3)c1ccc(OC)cc1 (stereo not given) 0.287 and -1.34
C=CCN(CCCC)C(=O)C1N(C(C)(C)CO)C(=O)C2C(C(=O)O)C3C=CC21O3 (stereo not given) 0.0135 and -0.109
C=C[C@@H](C)[C@@H](O)c1ccc(OCCO)cc1 0.281 and -0.873
C=CCN(CCCCC)C(=O)C1N(C(C)(C)CO)C(=O)C2C(C(=O)O)C3C=CC21O3 (stereo not given) -0.281 and -0.646
CCOC(=O)[C@@H]1CC2O[C@]23C[C@@H]1C(=O)N1CCC[C@@H]1[C@H]3O[Si](C)(C)C(C)(C)C (stereo not given in full) 0.134 and -0.162
CCOC(=O)C[C@H]1[C@H](OC(=O)c2ccccc2-c2ccccc2)[C@@H](NC(=O)Cc2ccc(OC)cc2)c2cc(OCCCO)ccc2N1C(=O)Cc1ccc(OC)cc1 -1.18 and 0.255
COC(=O)CC=C[C@@H](C)[C@@H](CO)NS(=O)(=O)c1ccc(C)cc1 -0.145 and 1.05
C[N+](C)(C)CCCCCCNC(=O)[C@@H]1C[C@@H]2C(=O)N[C@@H](CCCC[N+](C)(C)C)C(=O)N2[C@@H]1c1ccc(O)cc1 -0.115 and 0.375
COC(=O)C1=C(C)N(Cc2ccccc2)C2=C3C(=O)CCC[C@@H]3[C@@](O)(C(=O)OC)C(=O)N2[C@@H]1c1ccccc1 0.249 and -0.767
O=C1C[C@]2(c3ccc([N+](=O)[O-])cc3)C(=O)N(Cc3ccccc3)c3cc(CO)ccc3[C@H]2N1C1CCCCC1 -0.434 and -0.166
CC(C)=CCCC(C)=CCON=C1C[C@@H](O)[C@@H](O)[C@@H]2[C@@H]3C(=O)N([C@@H](C)c4ccccc4)C(=O)[C@@H]3CC[C@H]12 -0.944
C[C@@H]1CC[C@H]2C(=O)NC[C@@H](O)CN2[C@H]1c1ccc(Br)cc1 -0.218 and 0.0277
COc1ccc(O[C@H]2C=C[C@@H](c3ccccc3)O[C@@H]2COC(=O)CCC(C)=NO[C@H](C)c2cn([C@H](CO)Cc3ccccc3)nn2)cc1 0.711 and 0.907
C=CCN(CCCC)C(=O)C(c1cccs1)N(C(=O)/C=C\C(=O)O)c1c(Cl)cccc1CO (stereo not given) 0.113 and 0.283
CC(CO)N1C(=O)[C@@H]2C3C(=O)OCCC=C[C@H]3OC23C=CCN(c2ccc(Cl)cc2)C(=O)[C@@H]13 (stereo not given in full) 0.817 and 0.0372
C=CCN(C(=O)C(c1cccs1)N(CCOCCO)C(=O)/C=C\C(=O)O)C(C)(C)C (stereo not given) 0.011 and -0.113
C=C[C@H](OC)[C@@H](O)c1ccc(O)c(F)c1 -0.138 and 0.403
CC(CO)N1C(=O)[C@@H]2C3C(=O)OCCC=C[C@H]3OC23C=CCN(C(C)(C)C)C(=O)[C@@H]13 (stereo not given in full) 0.406 and 0.112
